HCMV inh: human cytomegalovirus inhibition. HFF cells, HCMV-luciferase reporter, 72 h; stronger effect = lower value. activity change, negative = inhibition, % at 57.5 µM. 4.5% of 410,000 active. AID 1259415; in the data active = activity change below about -60%; inconclusive = no clear call, values can overlap the other calls; inactive = above about -39%
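Cell-based, HFFs, 1000 cells/well, 16 h 37C; cpds in DMSO + HCMV-luc, MOI 1 PFU/cell; 72 h 37C; OneGlo luminescence after 5 min RT; norm. to buffer vs Salinomycin 10uM.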
Pf growth 96h: inhibits malaria parasite growth, 96 h | 6.9% of 320,000 active | Potency, µM (series often up to 28.7 µM), hits mostly inhibitors | AID 504834 | P. falciparum luciferase reporter growth, 96 h
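Delayed-death screen, second-generation endpoint: infected erythrocytes, 2% hematocrit, 0.05% parasitemia final; 96 hours at 37 C, 5% CO2; luciferase detection reagent; luminescence decrease equals reduced growth.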
CHX counter: affects cycloheximide protein synthesis inhibition readout, counter-screen. cell reporter, cycloheximide protein synthesis inhibition counterscreen. max response, %. 12% of 300,000 active. AID 2314; in the data active = max response mostly above about 13%, no sharp cut-off; inactive = mostly below about 14%; note: read at 38.3 µM for the half of the compounds with a filed dose
Shiga inhibitor: blocks Shiga toxin action in Vero cells; Vero cells, Shiga toxin protein synthesis inhibition reporter; inhibition, % at 38.7 µM; 9.2% of 290,000 active; in the data active = inhibition mostly above about 28%, no sharp cut-off; inactive = mostly below about 43%
Pf growth 48h: P. falciparum growth inhibition at 48 hours (one generation) | P. falciparum luciferase growth in erythrocytes, 48 h | Potency, µM (doses to about 28.7 µM), hits mostly inhibitors | 5.9% of 310,000 active
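Firefly luciferase activity from engineered P. falciparum reports growth; inhibitors lower the luminescent signal. Cultures contained 2% hematocrit erythrocytes at 0.1% final parasitemia.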
Each line names hits and unclear results; the compound was inactive in the other large screens. Shown are actives, neighbours in structure and some others; about 20% of the full set was active somewhere. Unless noted, calls come from the whole dose curve; as a rule, active = well fitted inhibition curve with a large enough effect; inconclusive = small, poorly fitted or top-dose-only effect, or another doubt; inactive = no such curve, though single readings can be large or run the other way.

COc1ccc(/C=C/C(=O)Nc2ccccc2C(N)=O)cc1S(=O)(=O)N1CCOCC1	Pf growth 96h 4.1µM, Pf growth 48h inconclusive (no result: CHX counter, Shiga inhibitor)
Cc1cccc(CN2CCN(Cc3cccc(-n4cccn4)c3)CC2CCO)n1 (centres undefined)	Pf growth 96h 4.15µM
O=c1oc2ccccc2n1CCCOc1ccccc1Cl	none (no result: Pf growth 96h, CHX counter, Shiga inhibitor, Pf growth 48h)
Cn1c(SCC(=O)CC(=O)Nc2ccccc2)nnc1-c1ccc(O)cc1	Pf growth 96h 11.7µM
CCCCCC(=O)N(O)C1CC(=O)N(c2ccccc2)C1=O (centres undefined)	Pf growth 96h inconclusive, Pf growth 48h 10µM
Cc1ccc(NC(=O)Nc2ccc(F)cc2)nc1	CHX counter 47.5, Shiga inhibitor 65.4
Cc1c(C(=O)N2CCCC2)oc2ccc(Br)cc12	CHX counter 35, Shiga inhibitor 42
O=C(NC1CCc2ccccc21)C1=CN2CCN(Cc3ccccc3)C(=O)N=C2O1 (centres undefined)	none (no result: Pf growth 96h, CHX counter, Shiga inhibitor, Pf growth 48h)
COC(=O)/C(=C\c1ccc([N+](=O)[O-])o1)NC(=O)c1ccccc1	Pf growth 96h 13µM (no result: Pf growth 48h)
Cc1nc(SCc2ccc(F)cc2)n[nH]1	none
O=C(Nc1cccc(Cl)c1)c1ccc2c(c1)SC1=NS(=O)(=O)CCN12	HCMV inh -79, Pf growth 96h inconclusive, Pf growth 48h inconclusive
COCCNC(=S)NNC(=O)CSCc1ccc(Cl)cc1Cl	Shiga inhibitor 43
COc1ccc(OCc2nnc(SCC(=O)Nc3ccccc3F)o2)cc1	none
C=CCN1C(=O)/C(=C\C(C)=C\c2ccccc2)SC1=S	HCMV inh inconclusive (no result: Shiga inhibitor)
CCn1c(=O)c(C(=O)CN(C)CC(=O)Nc2ccccc2Br)c(N)n(Cc2ccccc2)c1=O	Pf growth 96h inconclusive, Pf growth 48h 10µM (no result: CHX counter, Shiga inhibitor)
Clc1ccccc1-c1nnc(-c2ccccc2CNc2ccc(Br)cc2)o1	none (no result: Pf growth 96h, CHX counter, Shiga inhibitor, Pf growth 48h)
CC1=NN(C(N)=S)C(=O)C1N=Nc1ccc([N+](=O)[O-])cc1 (centres undefined)	CHX counter 53.4, Shiga inhibitor 38.7 (no result: HCMV inh, Pf growth 48h)
Cc1cc(C(=O)NCc2ccco2)no1	none (no result: Pf growth 96h)
CCN(C(=O)c1cc2c(s1)-c1ccccc1S(=O)(=O)C2)c1cc(OC)ccc1OC	Pf growth 96h inconclusive, Pf growth 48h 9.28µM
O=C(Cc1cccs1)Nc1cccnc1	none
C/C(=N/NC(=O)CCc1ccccc1)c1ccc2c(c1)OCO2	Pf growth 96h inconclusive
Cc1cccc(C)c1NC(=O)CN(C)CC(=O)c1c(N)n(Cc2ccccc2)c(=O)n(C)c1=O	HCMV inh inconclusive, Pf growth 48h 12µM (no result: CHX counter, Shiga inhibitor)
O=C(C[C@H]1C/C=C\CC[C@H](Cc2ccc(F)cc2)C(=O)OC[C@@H](Cc2c[nH]c3ccccc23)NC1=O)NCCO	none (no result: Pf growth 96h, CHX counter, Shiga inhibitor, Pf growth 48h)
Cc1cc(=O)n2[nH]c(N)c(N=Nc3ccccc3)c2n1	none
Cc1ccccc1NC(=O)C1CCN(C(=O)N2CCOc3ccccc32)CC1	none
CCC(C(=O)Nc1ccc2[nH]ncc2c1)c1ccccc1 (centres undefined)	Pf growth 48h inconclusive
C/C(=N\NC(=O)c1sccc1C)c1ccncc1	Pf growth 96h 7.38µM, CHX counter 43.9, Shiga inhibitor 109.1
COc1ccc(OC(C)C(=O)Nc2cccc([N+](=O)[O-])c2)cc1 (centres undefined)	none
Cc1ccc(CCNC(=O)CNC(=S)N(Cc2ccccc2)Cc2cccnc2)cc1	Pf growth 48h inconclusive
COc1cscc1C(=O)O	none
COc1cc2c(cc1OC)-c1c(OC)c(OC)cc3c1[C@H](C2)[N+](C)(C)CC3	HCMV inh -74, Pf growth 96h 0.37µM, Pf growth 48h inconclusive
CC(C)C(=O)Nc1ccc(NC(=O)c2ccccc2Cl)nc1	Pf growth 96h inconclusive, CHX counter 38.1, Shiga inhibitor 71.3
CN(C)CCN(Cc1ccco1)S(=O)(=O)c1csc(C(N)=O)c1	Pf growth 96h 8.3µM
COc1ccc(OC)c(Nc2nc(-c3ccc(C)cc3)nc3ccccc23)c1	none (no result: Pf growth 96h, CHX counter, Shiga inhibitor, Pf growth 48h)
O=C(O)/C=C/C(=O)Nc1ccc(Cl)c(C(=O)O)c1	CHX counter 19.3, Shiga inhibitor 50.6
Cc1cc(=O)n2nc(-c3ccc(C(F)(F)F)cc3)sc2n1	CHX counter 33 (no result: Pf growth 96h)
O=C(Nc1ccccc1Cl)c1ccc(Cl)cc1Cl	HCMV inh inconclusive, Pf growth 96h inconclusive, CHX counter 54, Shiga inhibitor 54
O=[N+]([O-])c1ccc2nc(NN=Cc3ccc(O)cc3)sc2c1	HCMV inh -62 (no result: Pf growth 96h, CHX counter, Shiga inhibitor, Pf growth 48h)
CCn1c(CNC(=O)COc2ccc(C(C)C)cc2)nnc1SCC(=O)NC1CCCCC1C (centres undefined)	HCMV inh inconclusive, Pf growth 96h 10.4µM, Pf growth 48h 11.7µM
Cc1cccc(C=NNc2cc(C)c3cccc(C)c3n2)n1	none (no result: Pf growth 96h, CHX counter, Shiga inhibitor, Pf growth 48h)
O=C(N[C@@H](CCC/[N+]([O-])=C/c1ccccc1)C(=O)O)OCc1ccccc1	none (no result: Pf growth 96h, CHX counter, Shiga inhibitor, Pf growth 48h)
O=c1c2ccccc2nc2sc(Nc3cccc(Cl)c3)nn12	Pf growth 96h inconclusive (no result: CHX counter, Shiga inhibitor)
Cc1cc(/C=N/n2c(COc3ccccc3)nc3ccccc3c2=O)c(O)c([N+](=O)[O-])c1	HCMV inh -62.9
CCCn1c(SCC(=O)Nc2cc(S(=O)(=O)N(C)C)ccc2OC)n[nH]c1=O	none
CC(=O)N1CCN(S(=O)(=O)c2ccc(S(=O)(=O)NC3CCCCC3)cc2)CC1	none
C=CCNC(=S)NNC(=O)c1cccnc1	none
COc1ccc2c(c1)OC[C@H]1[C@H]2N2C(=O)CN(Cc3ccc(Cl)cc3)C(=O)[C@@]2(C)[C@H]1c1ccccc1	Pf growth 96h inconclusive, Pf growth 48h 2.9µM (no result: CHX counter, Shiga inhibitor)
COc1ccc(-c2nnc(SCc3ccccc3)n2N)cc1	CHX counter 44.0, Shiga inhibitor 60.8
C[C@H]1[C@H](OC(=O)CCC(=O)NCc2ccc(C(=O)O)cc2)O[C@@H]2O[C@@]3(C)CC[C@H]4[C@H](C)CC[C@@H]1C24OO3	Pf growth 96h 0.0033µM, Pf growth 48h 0.019µM (no result: HCMV inh)
C/C(=N\NC(=O)c1nnn(-c2nonc2N)c1COc1ccc(F)cc1)c1ccc(Cl)cc1	none
COc1cc(OC)c(NC(=O)c2csc(C)c2)cc1Cl	none
COc1ccc(C)cc1-n1nc2ccccc2n1	HCMV inh inconclusive, Pf growth 96h inconclusive, CHX counter 26
COc1ccc(CN(C)CC(O)COC(c2ccc(OC)cc2)c2ccc(OC)cc2)cc1 (centres undefined)	Pf growth 96h inconclusive, Pf growth 48h 13.1µM
CCOc1ccc(CNC(=O)C2Cc3cc(S(=O)(=O)N4CCCCC4)ccc3N2C(C)=O)cc1 (centres undefined)	Pf growth 96h 10.4µM
O=C(CN1CCCC1)NCc1ccccc1	Pf growth 96h 13.1µM
CC1=CC(C)(C)NC(=S)N1c1ccc2ccccc2c1	HCMV inh inconclusive, Pf growth 96h inconclusive (no result: Pf growth 48h)
CCCn1c(SCC(=O)N2CCc3ccccc3C2)nc2c1c(=O)n(C)c(=O)n2C	none
